# Assay results from ChEMBL document CHEMBL3988442, “University of Dundee, Small-Polar-MMV Screening Library” (2021).
# For some of these results: Potency and affinity values are given separately.
# Key:
# Parameters in all cases: scale not given: direction of the effect not stated beside the values
# [1] = biological target: Protein translocase subunit SecA (Escherichia coli (strain K12)) (UniProt P10408); assay: Assay to Identify E. coli SecA ATPase Inhibitors; assay type: functional; conditions: 30 µM
# Chain of Protein translocase subunit SecA (Escherichia coli (strain K12)) (P10408 whole entry): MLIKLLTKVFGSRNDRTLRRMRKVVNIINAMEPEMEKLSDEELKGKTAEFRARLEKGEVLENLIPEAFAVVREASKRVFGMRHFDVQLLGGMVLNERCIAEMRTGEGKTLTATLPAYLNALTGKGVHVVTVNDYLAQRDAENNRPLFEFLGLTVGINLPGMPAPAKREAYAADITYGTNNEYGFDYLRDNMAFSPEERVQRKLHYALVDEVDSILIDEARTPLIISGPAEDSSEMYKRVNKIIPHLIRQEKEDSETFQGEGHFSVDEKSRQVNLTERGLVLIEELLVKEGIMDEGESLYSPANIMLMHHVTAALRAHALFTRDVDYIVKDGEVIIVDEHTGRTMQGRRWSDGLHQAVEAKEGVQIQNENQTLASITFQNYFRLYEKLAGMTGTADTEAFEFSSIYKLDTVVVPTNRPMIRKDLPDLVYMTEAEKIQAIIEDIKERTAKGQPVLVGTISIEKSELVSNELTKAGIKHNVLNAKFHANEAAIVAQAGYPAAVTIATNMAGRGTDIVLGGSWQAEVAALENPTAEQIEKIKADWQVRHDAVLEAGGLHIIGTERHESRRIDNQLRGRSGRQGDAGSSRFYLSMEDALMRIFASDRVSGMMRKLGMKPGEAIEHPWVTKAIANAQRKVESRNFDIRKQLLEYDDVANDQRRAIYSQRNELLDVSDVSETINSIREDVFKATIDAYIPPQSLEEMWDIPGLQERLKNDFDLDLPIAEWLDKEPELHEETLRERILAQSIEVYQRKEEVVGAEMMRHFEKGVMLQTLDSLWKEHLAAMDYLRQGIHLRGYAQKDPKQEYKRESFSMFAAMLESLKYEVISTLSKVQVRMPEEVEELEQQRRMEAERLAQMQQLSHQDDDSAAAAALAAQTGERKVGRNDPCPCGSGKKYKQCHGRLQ
# [2] = biological target: T1, Ubiquitin-activating enzyme e1, putative (Leishmania donovani (strain BPK282A1)) (UniProt E9BSI1); assay: Leishmania donovani Ubiquitin Activating Enzyme (LdE1); assay type: functional; conditions: 30 µM
# T1 sequence (whole entry): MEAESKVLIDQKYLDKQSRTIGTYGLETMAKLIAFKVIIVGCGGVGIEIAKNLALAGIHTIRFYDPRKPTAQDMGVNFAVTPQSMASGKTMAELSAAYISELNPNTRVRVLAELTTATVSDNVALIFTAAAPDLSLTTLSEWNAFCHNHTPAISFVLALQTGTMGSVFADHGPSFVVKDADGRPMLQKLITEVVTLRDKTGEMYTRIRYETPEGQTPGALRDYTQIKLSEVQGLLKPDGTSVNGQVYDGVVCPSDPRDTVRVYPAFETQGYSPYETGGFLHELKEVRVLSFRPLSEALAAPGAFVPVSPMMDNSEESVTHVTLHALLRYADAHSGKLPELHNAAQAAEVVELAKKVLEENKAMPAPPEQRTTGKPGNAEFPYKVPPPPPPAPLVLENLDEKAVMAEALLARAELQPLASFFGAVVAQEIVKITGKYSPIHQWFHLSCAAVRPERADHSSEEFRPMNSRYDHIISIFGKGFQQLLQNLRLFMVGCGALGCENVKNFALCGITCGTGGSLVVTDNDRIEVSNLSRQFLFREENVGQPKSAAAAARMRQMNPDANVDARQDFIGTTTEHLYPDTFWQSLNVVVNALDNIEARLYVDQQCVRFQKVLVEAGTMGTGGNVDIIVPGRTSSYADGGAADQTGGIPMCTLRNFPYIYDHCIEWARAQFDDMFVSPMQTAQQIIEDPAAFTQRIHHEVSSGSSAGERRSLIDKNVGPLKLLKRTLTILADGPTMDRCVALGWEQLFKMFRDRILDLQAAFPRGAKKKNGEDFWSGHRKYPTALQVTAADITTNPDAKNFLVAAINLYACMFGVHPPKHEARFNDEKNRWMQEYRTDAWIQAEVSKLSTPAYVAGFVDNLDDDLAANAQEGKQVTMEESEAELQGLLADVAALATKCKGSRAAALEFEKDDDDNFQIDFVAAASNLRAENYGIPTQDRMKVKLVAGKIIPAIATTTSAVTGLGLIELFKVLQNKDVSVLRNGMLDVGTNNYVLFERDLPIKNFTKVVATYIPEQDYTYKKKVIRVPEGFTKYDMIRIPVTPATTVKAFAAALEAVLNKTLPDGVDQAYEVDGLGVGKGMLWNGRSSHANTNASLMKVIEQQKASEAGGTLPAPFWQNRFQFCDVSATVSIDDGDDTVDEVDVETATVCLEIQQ
# [3] = biological target: AMP-activated protein kinase, AMPK (Homo sapiens) (UniProt P54646+O43741+P54619+Q9UGJ0+Q9Y478+Q13131+Q9UGI9); assay: AMP-dependent Kinase enzyme assay. An in vitro enzyme assay that detects ADP turnover that is directly proportional to AMPK activity. This uses naive AMPK that is activated during the assay with MK-8722; assay type: functional; conditions: 30 µM
# [4] = biological target: Sialic acid-binding Ig-like lectin 9 (Homo sapiens) (UniProt Q9Y336); assay: Hs-Siglec9 ALPHAscreen SOP 20170721; conditions: 10 µM
# Chain of Sialic acid-binding Ig-like lectin 9 (Homo sapiens) (Q9Y336 whole entry): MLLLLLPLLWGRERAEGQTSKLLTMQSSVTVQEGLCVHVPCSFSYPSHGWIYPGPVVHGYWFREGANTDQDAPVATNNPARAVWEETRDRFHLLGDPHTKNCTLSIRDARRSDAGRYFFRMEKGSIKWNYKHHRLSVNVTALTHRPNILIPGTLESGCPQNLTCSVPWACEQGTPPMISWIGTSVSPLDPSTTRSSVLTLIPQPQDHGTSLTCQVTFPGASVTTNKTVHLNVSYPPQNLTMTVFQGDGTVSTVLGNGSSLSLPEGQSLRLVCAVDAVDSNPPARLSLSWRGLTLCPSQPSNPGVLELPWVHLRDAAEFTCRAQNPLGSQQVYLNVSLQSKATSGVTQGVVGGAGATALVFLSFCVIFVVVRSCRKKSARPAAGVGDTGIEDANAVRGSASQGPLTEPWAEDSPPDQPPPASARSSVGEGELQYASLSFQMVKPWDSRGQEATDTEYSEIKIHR
# Trypanosoma cruzi = assay: Trypanosoma cruzi phosphomannomutase and mannose-1-phosphate guanylyltransferase assay; assay type: functional; conditions: 10 µM
# [5] = biological target: T2, Arginase-2, mitochondrial (Homo sapiens) (UniProt P78540); assay: in vitro enzyme assay to detect the production of urea directly proportional to the activity of Arginase II; assay type: functional; conditions: 33.3 µM; also: in the data most compounds retested in dose-response had high values
# T2 sequence (whole entry): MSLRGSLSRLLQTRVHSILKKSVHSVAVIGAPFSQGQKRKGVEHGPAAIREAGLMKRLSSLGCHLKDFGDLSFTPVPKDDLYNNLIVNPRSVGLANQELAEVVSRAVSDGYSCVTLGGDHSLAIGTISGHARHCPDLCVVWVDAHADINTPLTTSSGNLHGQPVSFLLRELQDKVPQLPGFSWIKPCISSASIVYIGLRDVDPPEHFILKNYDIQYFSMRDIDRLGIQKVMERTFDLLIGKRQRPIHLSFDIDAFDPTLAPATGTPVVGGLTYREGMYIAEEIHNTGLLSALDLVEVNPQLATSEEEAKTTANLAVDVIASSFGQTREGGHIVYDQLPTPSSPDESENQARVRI
# [6] = biological target: T3, Proteasome subunit beta (Trypanosoma cruzi) (UniProt O96673); assay: Trypanosoma cruzi proteasome chymotrypsin-like activity (TcProtChymo) assay.; also: in the data most compounds retested in dose-response had high values; assay type: functional; conditions: 9.37 µM
# T3 sequence (whole entry): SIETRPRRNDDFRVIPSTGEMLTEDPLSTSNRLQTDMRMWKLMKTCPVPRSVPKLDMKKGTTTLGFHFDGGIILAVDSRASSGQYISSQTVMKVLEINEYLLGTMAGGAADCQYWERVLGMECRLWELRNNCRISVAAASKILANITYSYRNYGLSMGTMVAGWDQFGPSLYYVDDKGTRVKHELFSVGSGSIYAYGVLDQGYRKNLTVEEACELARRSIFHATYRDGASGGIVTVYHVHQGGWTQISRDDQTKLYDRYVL
# Homo sapiens = species: Homo sapiens; assay: To identify inhibition of the IFN signalling (Jak-Stat) pathway via expression of an eGFP reporter gene under the control of an IFN-stimulated response element (ISRE) containing MxA promoter.; assay type: functional; conditions: 30 µM
# [7] = biological target: T4, Tyrosyl-tRNA synthetase, putative (Trypanosoma cruzi (strain CL Brener)) (UniProt Q4DSP6); assay: Trypanosoma cruzi tyrosyl tRNA synthetase (TcYRS) _High Tyrosine SOP; assay type: functional; conditions: 30 µM; also: in the data most compounds retested in dose-response had high values
# T4 sequence (whole entry): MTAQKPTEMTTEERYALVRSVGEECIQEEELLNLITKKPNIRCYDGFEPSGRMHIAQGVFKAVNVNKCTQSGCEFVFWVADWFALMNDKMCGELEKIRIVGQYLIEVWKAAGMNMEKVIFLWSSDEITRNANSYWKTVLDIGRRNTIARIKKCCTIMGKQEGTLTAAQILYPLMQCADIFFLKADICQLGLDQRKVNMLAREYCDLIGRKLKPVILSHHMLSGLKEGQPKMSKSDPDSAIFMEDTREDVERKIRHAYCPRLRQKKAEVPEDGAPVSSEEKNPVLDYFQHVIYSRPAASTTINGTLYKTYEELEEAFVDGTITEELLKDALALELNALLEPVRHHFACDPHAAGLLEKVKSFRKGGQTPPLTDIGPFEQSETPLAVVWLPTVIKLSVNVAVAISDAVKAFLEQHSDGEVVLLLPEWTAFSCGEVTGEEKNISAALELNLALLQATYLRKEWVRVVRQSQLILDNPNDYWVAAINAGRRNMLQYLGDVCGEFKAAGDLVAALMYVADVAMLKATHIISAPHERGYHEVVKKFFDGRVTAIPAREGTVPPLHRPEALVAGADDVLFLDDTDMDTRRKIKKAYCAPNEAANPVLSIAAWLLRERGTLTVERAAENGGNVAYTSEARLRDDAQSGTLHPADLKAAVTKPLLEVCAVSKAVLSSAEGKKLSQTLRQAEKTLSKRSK
# [8] = biological target: T4, Tyrosyl-tRNA synthetase, putative (Trypanosoma cruzi (strain CL Brener)); assay: Trypanosoma cruzi tyrosyl tRNA synthetase (TcYRS) SOP; assay type: functional; conditions: 30 µM
# [9] = biological target: Chromo domain-containing protein 1 (Saccharomyces cerevisiae (strain ATCC 204508 / S288c) (Baker's yeast)) (UniProt P32657); assay: ScCHD-1 Enzyme Inhibition Assay; assay type: functional; conditions: 30 µM; also: in the data most compounds retested in dose-response had high values
# Chain of Chromo domain-containing protein 1 (Saccharomyces cerevisiae (strain ATCC 204508 / S288c) (Baker's yeast)) (P32657 whole entry, the tested form may be a part): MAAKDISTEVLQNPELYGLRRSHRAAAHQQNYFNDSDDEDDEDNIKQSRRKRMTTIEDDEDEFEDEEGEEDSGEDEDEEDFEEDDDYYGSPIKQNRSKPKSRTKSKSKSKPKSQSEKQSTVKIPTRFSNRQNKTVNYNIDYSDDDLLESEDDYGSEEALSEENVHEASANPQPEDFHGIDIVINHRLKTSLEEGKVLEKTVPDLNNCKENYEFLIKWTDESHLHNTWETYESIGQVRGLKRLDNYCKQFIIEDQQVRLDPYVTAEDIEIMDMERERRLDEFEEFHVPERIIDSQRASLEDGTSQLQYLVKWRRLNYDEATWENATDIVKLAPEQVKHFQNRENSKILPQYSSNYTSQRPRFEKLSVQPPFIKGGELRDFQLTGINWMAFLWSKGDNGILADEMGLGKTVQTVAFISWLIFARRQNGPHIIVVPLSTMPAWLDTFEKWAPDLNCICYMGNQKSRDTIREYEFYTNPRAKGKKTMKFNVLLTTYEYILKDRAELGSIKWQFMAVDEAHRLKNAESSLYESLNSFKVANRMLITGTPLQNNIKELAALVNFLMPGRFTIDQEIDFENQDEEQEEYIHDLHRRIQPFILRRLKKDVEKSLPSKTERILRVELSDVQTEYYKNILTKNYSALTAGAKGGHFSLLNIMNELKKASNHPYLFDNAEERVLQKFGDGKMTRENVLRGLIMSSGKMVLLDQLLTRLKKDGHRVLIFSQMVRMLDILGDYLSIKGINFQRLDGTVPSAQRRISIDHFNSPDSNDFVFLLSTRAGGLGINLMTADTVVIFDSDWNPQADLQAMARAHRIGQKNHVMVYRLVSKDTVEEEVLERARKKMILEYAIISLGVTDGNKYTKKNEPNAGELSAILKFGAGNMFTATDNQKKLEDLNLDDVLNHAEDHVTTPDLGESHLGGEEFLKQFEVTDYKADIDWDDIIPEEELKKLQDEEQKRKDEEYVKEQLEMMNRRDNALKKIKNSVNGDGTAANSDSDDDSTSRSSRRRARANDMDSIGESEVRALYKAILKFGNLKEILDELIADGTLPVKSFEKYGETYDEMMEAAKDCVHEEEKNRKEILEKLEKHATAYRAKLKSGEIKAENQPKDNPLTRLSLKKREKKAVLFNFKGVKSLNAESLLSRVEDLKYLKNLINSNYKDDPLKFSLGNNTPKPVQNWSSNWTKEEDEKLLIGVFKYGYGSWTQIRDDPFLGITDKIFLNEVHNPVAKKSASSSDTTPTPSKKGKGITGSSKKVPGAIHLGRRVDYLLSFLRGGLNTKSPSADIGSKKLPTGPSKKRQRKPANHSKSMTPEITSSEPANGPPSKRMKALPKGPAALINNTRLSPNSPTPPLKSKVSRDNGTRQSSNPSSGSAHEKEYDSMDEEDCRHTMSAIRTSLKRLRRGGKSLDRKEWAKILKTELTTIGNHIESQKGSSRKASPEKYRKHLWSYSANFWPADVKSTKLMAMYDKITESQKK
Compound,Percent Effect [1] [%],Percent Effect [2] [%],Percent Effect [3] [%],Percent Effect [4] [%],Percent Effect (Trypanosoma cruzi) [%],Percent Effect [5] [%],Percent Effect [6] [%],Percent Effect (Homo sapiens) [%],Percent Effect [7] [%],Percent Effect [8] [%],Percent Effect [9] [%]
CNc1nc2c(c(C(=O)N3CCCC3)n1)CN(Cc1nccn1C)CC2,-4.21,16.4,-8.14,7.16,2.38,-2.79,19.4,8.05,7.29,8.64,-2.56
CS(=O)(=O)NCCCN1CCCC1Cc1ccccc1 (stereo not given),-4.3,0,-5.49,11.9,3.49,-3.42,9.09,13,5.42,16.5,-3.37
CCO[C@H]1CO[C@@]2(CCCN(Cc3nc(C)cs3)C2)C1,-0.479,16.4,-4.62,9.84,3.17,-2.4,7.79,-0.894,8.33,18.5,-4.88
COCCC(=O)N1CCC2(COCc3cnc(N4CCOCC4)nc32)C1 (stereo not given),-4.87,10.7,18.4,-1.98,-5.51,2.1,8.02,11.9,0,6.41,-0.906
COC1CCN(C(=O)CCc2c(C)nc3ccnn3c2C)CC1,-0.424,5.26,1.13,-0.445,-3.64,5.4,1.95,-10.2,4.43,6.17,5.83
Cc1noc([C@H]2COC[C@H]3CN(C(=O)Cc4ccc(F)cc4)C[C@H]32)n1,-6.71,10.8,-2.57,13.3,3.91,3.75,7.18,-8.46,5.94,11,-1.22
CCn1cnnc1C1CCN(C(=O)COc2ccccc2)CC1,-7.35,13,-3.46,-2.33,4.6,-0.21,5.74,7.87,4.76,11.8,-22.2
CCS(=O)(=O)N1CCO[C@H]2[C@H](OCC3CCCC3)CC[C@@H]21,-3.86,5.33,0.773,0.841,5.21,-50.7,7.01,2.31,1.04,15,-5.43
Nc1nc(C2CCN(C(=O)c3cscn3)CC2)cs1,-2.59,10.7,8.2,-2.11,-3.15,-3.03,3.96,18.2,3.19,11.5,-5.08
Cc1cc(C)cc(N(C)S(=O)(=O)c2cc(C(=O)O)cs2)c1,-3.42,5.41,-10.8,15.8,5.57,-5.21,0,12.5,-1.48,3.7,-4.94
Cc1c(C(=O)N2CCCC2c2cnn(C)c2)nnn1-c1ccccc1 (stereo not given),-5.12,13.5,-11.2,15.4,4.55,-3.14,9.87,8.27,0.99,13.4,-7.97
Cn1ccnc1CN1CCC2(CC(=O)N(c3cccc(F)c3)C2)C1 (stereo not given),1.4,10.4,15,-4.43,-7.2,7.1,14.8,6.27,7.41,14.1,-7.71
O=C(CCN1CCCC1C1CCCCC1)N1CCc2sccc2C1 (stereo not given),-3.42,-48.6,11.2,-0.447,5.75,-5.21,-0.18,-25.7,14.3,11.1,10.3
CC(Oc1ccccc1C(F)(F)F)C(=O)NCCC(=O)N(C)C (stereo not given),-4.14,8.11,-2.52,6.01,2.93,26.2,3.47,-11.3,4.95,13.4,-4
COc1c(C2CCCN2Cc2csc(C(C)C)n2)c(C)nn1C (stereo not given),-0.655,18.2,-4.6,-3.17,-8.99,4.63,17.6,37.8,1.94,2.44,-7.12
CC(CNC(=O)c1ccc(F)cc1Cl)N1CCCC1 (stereo not given),-1.76,9.72,4.21,-4.19,-2.82,6.18,20.4,-9.11,3.16,5.13,-0.608
Cc1nnc2n1CCN(C(=O)c1cc(C)n(-c3ccccn3)c1C)C2,-5.88,13.2,-9.47,3.77,-1.03,3.6,17,4.26,4.43,13.6,2.79
Cc1ccc(Nc2nccc(C3CN(CC(N)=O)C3)n2)nc1,-6.39,20.3,2.38,3.4,7.12,-5.8,17.2,10.7,8.6,24.7,-14.1
O=C(COc1cccc2c1CCC2=O)NCCOc1ccccc1,-0.203,2.63,-0.945,-8.98,-6.33,3.55,9.68,40.1,-1.06,0,-2.69
CC(C)n1ccnc1C1CCN(Cc2ccc(Cl)s2)CC1,-4.43,7.79,1.43,13.8,7.96,6.9,6.99,9.49,8.6,16.1,-1.15
